From the antibiotic and cytotoxicity screens of Wong et al. (2023) come the findings set out here.

Among all 39,000 compounds or so, about 3,300 (8.5%) were called active. The sample as a whole holds a higher share of actives than the screen did.

The test system of this assay is HepG2. Nature of the assay: cytotoxicity call (relative viability < 0.9). The settings on record: 10 µM.
With `COC(=O)c1c(CC[C@@H](CO)NC(=O)NCCn2cc(C3(O)CCCC3)nn2)oc(C(C)=O)c1C(=O)OC`, the cytotoxicity call is “inactive”.

As to `C[C@@H]1CCCCO[C@H](CN(C)C)[C@@H](C)CN([C@H](C)CO)C(=O)c2cc(NC(=O)Nc3cccc4ccccc34)ccc2O1`, the cytotoxicity call was “inactive”.

In the case of `C[C@H](CO)N1C[C@H](C)[C@H](CN(C)C(=O)Nc2cccc3ccccc23)Oc2ccc(NC(=O)Nc3cccc4ccccc34)cc2C1=O`, the cytotoxicity call was “active”.

For the molecule `C=CCOC(=O)[C@@H]1[C@@H]2C=C[C@@]3(O2)[C@@H]1C(=O)N(CCCCCCO)[C@H]3C(=O)N(CC=C)Cc1ccccc1`, the cytotoxicity call was “active”.

For the molecule `C[C@@H]1CN([C@H](C)CO)C(=O)c2cc(NC(=O)Cn3cnnn3)ccc2O[C@H]1CN(C)S(=O)(=O)c1ccc(F)cc1`, the cytotoxicity call was “inactive”.

Regarding `COCC(=O)N1C[C@H](C)[C@H](OC)CN(C)C(=O)c2cc(NC(=O)Nc3cccc(F)c3)ccc2OC[C@H]1C`, the cytotoxicity call was “inactive”.

With `COc1ccccc1CN1C(=O)c2ccccc2[C@](Cc2ccccc2I)(C(=O)NCCCN(C)C)[C@@H]1c1ccc(CO)cc1`, the cytotoxicity call is “active”.

Consider `COc1ccc(S(=O)(=O)Nc2cccc3c2O[C@H](CN(C)C(=O)Nc2cccc4ccccc24)[C@H](C)CN([C@H](C)CO)C3=O)cc1`, for which the cytotoxicity call was “inactive”.

As for `COc1ccc(NC(=O)N(C)C[C@H]2OCCCC[C@H](C)Oc3ccc(NS(=O)(=O)c4c(C)noc4C)cc3C(=O)N([C@@H](C)CO)C[C@@H]2C)cc1`, the cytotoxicity call was “inactive”.

Turning to `CC(C)NC(=O)N(C)C[C@H]1Oc2c(NC(=O)NC3CCCCC3)cccc2C(=O)N([C@H](C)CO)C[C@@H]1C`, the cytotoxicity call was “inactive”.

Turning to `C[C@H](CO)N1C[C@H](C)[C@H](CN(C)C(=O)NC2CCCCC2)Oc2ccc(NC(=O)Nc3cccc4ccccc34)cc2C1=O`, the cytotoxicity call was “inactive”.

As for `O=C(C[C@@H]1CC[C@H]2[C@@H](COC[C@@H](O)CN2S(=O)(=O)c2ccccc2Cl)O1)NCc1ccccc1Cl`, the cytotoxicity call was “inactive”.

In the case of `Nc1ncnc2c1ncn2[C@H]1C[C@H](O)[C@@H](CO)O1`, the cytotoxicity call is “inactive”.

For `CNC[C@@H]1OCCCC[C@@H](C)Oc2ccc(NC(=O)CCCN(C)C)cc2C(=O)N([C@H](C)CO)C[C@H]1C`, the cytotoxicity call was “inactive”.

For `O=C(N/N=C/[C@H](O)[C@H](O)[C@@H](O)[C@@H](O)CO)c1ccccc1O`, the cytotoxicity call was “active”.

With `CN1CCCC1c1cccnc1.O=C(O)C(O)C(O)C(=O)O.O=C(O)C(O)C(O)C(=O)O` (stereo not drawn), the cytotoxicity call is “inactive”.

In the case of `C[C@H](CO)N1C[C@H](C)[C@H](CN(C)S(=O)(=O)c2ccccc2)Oc2ncc(C#Cc3cccc(F)c3)cc2C1=O`, the cytotoxicity call was “inactive”.

As to `Cc1noc(C)c1S(=O)(=O)Nc1cccc2c1O[C@@H](CN(C)Cc1ccc3c(c1)OCO3)[C@@H](C)CN([C@H](C)CO)C2=O`, the cytotoxicity call is “inactive”.

In the case of `C[C@@H]1CN([C@H](C)CO)C(=O)c2cc(NC(=O)Nc3ccc(C(F)(F)F)cc3)ccc2O[C@@H]1CN(C)S(=O)(=O)c1ccc(F)cc1`, the cytotoxicity call is “active”.

Regarding `COc1ccc(S(=O)(=O)Nc2ccc3c(c2)CC(=O)N([C@H](C)CO)C[C@@H](C)[C@@H](CN(C)C)O3)cc1`, the cytotoxicity call is “active”.

On to `COc1ccc(NC(=O)Nc2cccc3c2O[C@H](CN(C)Cc2ccc(-c4ccccc4)cc2)[C@H](C)CN([C@@H](C)CO)C3=O)cc1`, for which the cytotoxicity call is “active”.

On to `Cc1ccc(S(=O)(=O)Nc2ccc3c(c2)C(=O)N([C@H](C)CO)C[C@H](C)[C@@H](CN(C)S(=O)(=O)c2ccc(F)cc2)OCCCC[C@@H](C)O3)cc1`, for which the cytotoxicity call is “inactive”.

With `C[C@H]1CCCCO[C@@H](CN(C)Cc2ccc3c(c2)OCO3)[C@@H](C)CN([C@@H](C)CO)C(=O)c2cc(NS(=O)(=O)c3ccc(Cl)cc3)ccc2O1`, the cytotoxicity call was “inactive”.

As to `O[C@@H](CCl)CN1CC[N+]2(CC1)CC[N+]1(CCN(C[C@@H](O)CCl)CC1)CC2`, the cytotoxicity call is “inactive”.

Turning to `COc1ccc(CN(C)C[C@H]2OCCCC[C@@H](C)Oc3ccc(NC(=O)Nc4cccc5ccccc45)cc3C(=O)N([C@H](C)CO)C[C@@H]2C)cc1`, the cytotoxicity call was “active”.

Take `Cc1ccc(S(=O)(=O)N(C)C[C@H]2OCCCC[C@@H](C)Oc3ccc(NC(=O)Nc4ccc(C(F)(F)F)cc4)cc3C(=O)N([C@@H](C)CO)C[C@H]2C)cc1`: the cytotoxicity call is “inactive”.

Turning to `Cc1noc(C)c1S(=O)(=O)Nc1ccc2c(c1)C(=O)N([C@H](C)CO)C[C@H](C)[C@H](CN(C)C(=O)Nc1ccc(F)cc1)OCCCC[C@H](C)O2`, the cytotoxicity call was “inactive”.

Regarding `Cc1ccc(S(=O)(=O)N(C)C[C@@H]2Oc3ccc(NS(=O)(=O)c4cn(C)cn4)cc3CC(=O)N([C@H](C)CO)C[C@H]2C)cc1`, the cytotoxicity call was “inactive”.

On to `Cc1ccc(S(=O)(=O)Nc2ccc3c(c2)C(=O)N([C@H](C)CO)C[C@H](C)[C@H](CN(C)C(=O)c2ccccc2)OCCCC[C@@H](C)O3)cc1`, for which the cytotoxicity call was “inactive”.

`C[C@H](CO)N1C[C@H](C)[C@H](CN(C)C(=O)Nc2cccc3ccccc23)Oc2ccc(NC(=O)C3CCCCC3)cc2C1=O`: the cytotoxicity call is “inactive”.

Regarding `C[C@H](CO)N1C[C@H](C)[C@H](CN(C)C(=O)Nc2ccc(N3CCCCC3)cc2)OCc2cnnn2CCCC1=O`, the cytotoxicity call is “inactive”.

On to `C[C@H]1CCCCO[C@H](CN(C)C(=O)C2CCCCC2)[C@@H](C)CN([C@@H](C)CO)C(=O)c2cc(NC(=O)c3ccncc3)ccc2O1`, for which the cytotoxicity call was “inactive”.

Turning to `C[C@@H]1CN([C@@H](C)CO)C(=O)c2cc(NS(=O)(=O)c3ccc(Cl)cc3)ccc2O[C@@H](C)CCCCO[C@@H]1CN(C)C(=O)Nc1cccc2ccccc12`, the cytotoxicity call was “inactive”.

As for `CC(C)NC(=O)Nc1ccc2c(c1)C(=O)N([C@@H](C)CO)C[C@@H](C)[C@H](CN(C)S(=O)(=O)c1ccccc1)O2`, the cytotoxicity call was “inactive”.

With `C[C@H]1CN([C@@H](C)CO)C(=O)CCCn2cc(nn2)CO[C@@H]1CN(C)C(=O)c1ccc(N2CCN(C)CC2)cc1`, the cytotoxicity call is “active”.

Regarding `C[C@@H]1CN([C@H](C)CO)C(=O)c2cccc(NS(=O)(=O)c3ccc(F)cc3)c2O[C@@H]1CN(C)S(C)(=O)=O`, the cytotoxicity call was “inactive”.

For `COc1ccc([Si](C)(C)[C@@H]2[C@@H](CCOC(=O)NCCCCCC(=O)NO)O[C@@]3(C(=O)N(Cc4ccccc4)c4ccc(NC(=O)[C@@H](C)OC(=O)NCCCCCC(=O)NO)cc43)[C@H]2C)cc1`, the cytotoxicity call was “inactive”.

For `Cl.Cl.NCCNCCNCCN`, the cytotoxicity call was “inactive”.

As to `COc1cc(Nc2ncc(F)c(Nc3ccc4c(n3)N(COP(=O)(O)O)C(=O)C(C)(C)O4)n2)cc(OC)c1OC`, the cytotoxicity call was “active”.

For `O=C(C[C@@H]1CC[C@@H]2[C@H](COC[C@@H](O)CN2S(=O)(=O)c2cccc(Cl)c2)O1)NC1Cc2ccccc2C1`, the cytotoxicity call was “inactive”.

Consider `Cc1cccc(OC[C@H](O)Cn2c(N3CCN(C)CC3)nc3c2c(=O)n(C)c(=O)n3C)c1`, for which the cytotoxicity call is “inactive”.

With `COc1ccc(NC(=O)Nc2ccc3c(c2)C(=O)N([C@H](C)CO)C[C@H](C)[C@H](CN(C)Cc2ccccc2)OCCCC[C@H](C)O3)cc1`, the cytotoxicity call was “active”.

As for `Cc1cc(=O)nc2[nH][nH]c(=S)n12`, the cytotoxicity call was “inactive”.

Take `CC1C2CCC3C4CC=C5CC(N(C)C)CCC5(C)C4CCC32CN1C` (stereo not drawn): the cytotoxicity call was “active”.

Turning to `COc1ccc(NC(=O)Nc2ccc3c(c2)C(=O)N([C@@H](C)CO)C[C@@H](C)[C@@H](CN(C)C(=O)Nc2cccc4ccccc24)OCCCC[C@H](C)O3)cc1`, the cytotoxicity call is “inactive”.

As to `C[C@@H]1CN([C@@H](C)CO)C(=O)c2cc(N(C)C)ccc2O[C@@H](C)CCCCO[C@H]1CN(C)Cc1ccc(C(=O)Nc2ccccc2N)cc1`, the cytotoxicity call is “inactive”.

As to `C[C@@H]1CCCCO[C@@H](CN(C)C(=O)Nc2ccc(C(F)(F)F)cc2)[C@H](C)CN([C@@H](C)CO)C(=O)c2cc(NC(=O)Nc3ccc4c(c3)OCO4)ccc2O1`, the cytotoxicity call is “inactive”.

`C[C@H]1CN([C@@H](C)CO)C(=O)c2cc(NS(=O)(=O)c3ccc(F)cc3)ccc2O[C@H]1CN(C)Cc1ccc(Oc2ccccc2)cc1`: the cytotoxicity call is “inactive”.

Take `C[C@@H]1CN([C@H](C)CO)C(=O)Cc2cc(NC(=O)Cc3cn(C)c4ccccc34)ccc2O[C@H]1CN(C)Cc1ccc(Cl)c(Cl)c1`: the cytotoxicity call is “inactive”.

For `C[C@@H]1CN([C@@H](C)CO)C(=O)c2cc(NC(=O)Nc3ccc4c(c3)OCO4)ccc2O[C@@H]1CN(C)Cc1ccc(Oc2ccccc2)cc1`, the cytotoxicity call is “active”.

Turning to `CNC[C@@H]1Oc2cc(C#CC(C)(C)O)ccc2S(=O)(=O)N([C@@H](C)CO)C[C@@H]1C`, the cytotoxicity call is “inactive”.

Regarding `C[C@@H]1CN([C@@H](C)CO)C(=O)c2c(c3ccccc3n2C)-c2ccccc2CO[C@H]1CN(C)Cc1cccc(C(F)(F)F)c1`, the cytotoxicity call is “inactive”.

As for `O=C(/C=C/c1ccccc1)C1CC1`, the cytotoxicity call is “inactive”.

As for `C[C@@H]1CN([C@@H](C)CO)C(=O)c2cc(NC(=O)Nc3ccc(C(F)(F)F)cc3)ccc2O[C@@H](C)CCCCO[C@@H]1CN(C)S(=O)(=O)c1cccs1`, the cytotoxicity call was “inactive”.

As to `C[C@H](CO)N1C[C@H](C)[C@@H](CN(C)S(C)(=O)=O)Oc2ccc(NC(=O)NC3CCCCC3)cc2CC1=O`, the cytotoxicity call is “inactive”.

As for `C[C@H](CO)N1C[C@H](C)[C@H](CN(C)C(=O)Nc2ccc(F)cc2)Oc2c(NS(=O)(=O)c3cn(C)cn3)cccc2C1=O`, the cytotoxicity call was “inactive”.

`C[C@H]1CN([C@@H](C)CO)C(=O)Cc2cc(NC(=O)Nc3ccc4c(c3)OCO4)ccc2O[C@H]1CN(C)Cc1ccc(C(F)(F)F)cc1`: the cytotoxicity call is “active”.

`CCS(=O)(=O)N1Cc2nccn2C[C@H](Cn2ncccc2=O)C1`: the cytotoxicity call is “inactive”.

As to `COC(=O)[C@@H]1C(=O)NC[C@H]1c1ccccc1`, the cytotoxicity call was “inactive”.

As for `C[C@H]1CN([C@@H](C)CO)C(=O)c2c(c3ccccc3n2C)-c2ccccc2CO[C@H]1CN(C)C(=O)Nc1cccc(C(F)(F)F)c1`, the cytotoxicity call is “inactive”.

For the molecule `C[C@H](CO)N1C[C@H](C)[C@@H](CN(C)Cc2ccc3c(c2)OCO3)OCCCC[C@H](C)Oc2ccc(NC(=O)Nc3ccccc3)cc2C1=O`, the cytotoxicity call was “inactive”.

As for `C=CCC[C@H](Cc1ccc(F)cc1)C(=O)OC[C@@H](NC(=O)[C@@H](CC=C)CC(=O)N[C@H](CO)Cc1ccccc1)C(C)(C)C`, the cytotoxicity call was “inactive”.

As to `Cc1ccc(S(=O)(=O)Nc2ccc3c(c2)C(=O)N([C@@H](C)CO)C[C@@H](C)[C@@H](CN(C)C(=O)Nc2ccc4c(c2)OCO4)OCCCC[C@@H](C)O3)cc1`, the cytotoxicity call is “inactive”.

For `C[C@@H]1CCCCO[C@H](CN(C)S(=O)(=O)c2ccc(Cl)cc2)[C@@H](C)CN([C@H](C)CO)C(=O)c2cc(NC(=O)C3CCCCC3)ccc2O1`, the cytotoxicity call is “inactive”.

Take `CC(=O)OC[C@H]1O[C@@H](NC(N)=O)[C@H](OC(C)=O)[C@@H](OC(C)=O)[C@@H]1OC(C)=O`: the cytotoxicity call is “inactive”.

For `C[C@@H]1CC[C@@]2(OC1)O[C@H]1C[C@H]3[C@H]4C[C@@H](O)[C@H]5C[C@@H](O[C@@H]6O[C@H](CO)[C@H](O[C@@H]7O[C@H](CO)[C@@H](O)[C@H](O[C@@H]8OC[C@@H](O)[C@H](O)[C@H]8O)[C@H]7O[C@@H]7O[C@H](CO)[C@@H](O[C@@H]8O[C@H](CO)[C@@H](O)[C@H](O)[C@H]8O)[C@H](O)[C@H]7O)[C@H](O)[C@H]6O)CC[C@]5(C)[C@@H]4CC[C@]3(C)[C@H]1[C@@H]2C`, the cytotoxicity call is “active”.

For `CO[C@H]1CN(C)C(=O)c2cc(NC(=O)CC(F)(F)F)ccc2OC[C@@H](C)N(S(=O)(=O)c2cn(C)cn2)C[C@@H]1C`, the cytotoxicity call was “inactive”.

Take `C[C@H](CO)N1C[C@H](C)[C@@H](CN(C)Cc2ccc(-c3ccccc3)cc2)Oc2ccc(NS(=O)(=O)c3ccc(Cl)cc3)cc2C1=O`: the cytotoxicity call is “active”.

Consider `C[C@H](O)[C@H](O)[C@@H](O)[C@@H](O)/C=N/NC(=O)c1cccc(C(=O)NO)c1`, for which the cytotoxicity call is “inactive”.

Regarding `C[C@H](CO)N1C[C@H](C)[C@H](CN(C)C(=O)Nc2ccc(F)cc2)Oc2ccc(NS(C)(=O)=O)cc2CC1=O`, the cytotoxicity call was “inactive”.

Regarding `Nc1ncnc2c1ncn2CCO`, the cytotoxicity call is “inactive”.

In the case of `C[C@@H]1CCCCO[C@@H](CN(C)S(=O)(=O)c2ccccc2)[C@H](C)CN([C@@H](C)CO)C(=O)c2cc(NC(=O)C3CCCCC3)ccc2O1`, the cytotoxicity call was “inactive”.

On to `C[C@@H]1CN([C@H](C)CO)C(=O)c2cc(NC(=O)Nc3ccccc3)ccc2O[C@@H]1CN(C)Cc1ccc(Cl)c(Cl)c1`, for which the cytotoxicity call is “inactive”.
